Molecules are shown by their SMILES. A number with no mark means an inactive call.

The text below walks through data of the supplement of paper PMC10941209.

For the assay, the system named is Toxoplasma gondii RH 2F1 tachyzoites (intracellular in HFF). Kind of assay: parasite survival relative to DMSO control; higher = less antiparasitic activity, active = 20 or less. To be noted: 1 µM; 72 h. The method in brief: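 Intracellular Toxoplasma gondii RH-2F1 tachyzoites, which express β-galactosidase, were grown in HFF cells (5 × 10^3 cells/well, 96-well plates) infected with 5 × 10^3 parasites in D2 medium for 3 h, then treated with compound at 1 μM for 72 h at 37°C in 5% CO2. Cells were lysed for 15 min, then CPRG was added and absorbance read at 570 nm after 30 min. Survival is the signal as a percentage of DMSO-treated infected controls, from 2 or more biological replicates.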

For the compound `CO/N=C(\C(=O)N[C@@H]1C(=O)N2C(C(=O)OCOC(=O)C(C)(C)C)=C(/C=C\c3scnc3C)CS[C@H]12)c1csc(N)n1`, the parasite survival was 54.4%.
For `CC(=O)N1c2ccccc2NC2=C(C(=O)CC(C)(C)C2)C1c1ccc(OCc2ccccc2)cc1` (stereo not given), the parasite survival is 46.7%.
The figure for `COc1cc(NC(=O)CN2C(=O)NC(c3ccccc3)(c3ccccc3)C2=O)cc(OC)c1` is 49.2%; for `FC(F)(F)Oc1ccc(Nc2ccc3cccc(Cl)c3n2)cc1` it is 41.4%.
Then `O=C(Nc1[nH]c(=O)ncc1F)c1ccccc1`, with 84.3%; and `Cc1cc(Nc2ccc(F)cc2)nc(SCc2nc3ccccc3[nH]2)n1`, with 42.4%.
Then `O=C(/C=C\n1cnc(-c2cc(C(F)(F)F)cc(C(F)(F)F)c2)n1)NNc1ccccn1`, with 4.89% (active); and `CC(C)n1cnc2c(NCc3ccccc3)nc(NCc3ccccc3)nc21`, with 39.1%.
Regarding `CCOC(=O)N[C@@H]1CC[C@@H]2[C@@H](C1)C[C@H]1C(=O)O[C@H](C)[C@H]1[C@H]2/C=C/c1ccc(-c2cccc(F)c2)cn1`, the parasite survival was 23%.
On to `C[C@H](NC(=O)C(=O)Nc1ccccc1C(C)(C)C)C(=O)N[C@@H](CC(=O)O)C(=O)COc1c(F)c(F)cc(F)c1F`, for which the parasite survival is 6% (active).
Then `CCc1nc2ccccn2c1C(=O)NCc1ccccc1`, with 79.5%; and `CC(C)(C)c1cc(CCC(=O)N2CCC2)cc(C(C)(C)C)c1O`, with 52.9%.
Then `CCOC(=O)/C=C/[C@H](C[C@@H]1CCNC1=O)NC(=O)[C@@H](CC(=O)[C@@H](NC(=O)c1cc(C)on1)C(C)C)Cc1ccc(F)cc1`, with 48.2%; and `CN(C)[C@@H]1C(=O)C(C(N)=O)=C(O)[C@@]2(O)C(=O)C3=C(O)c4c(O)c(NC(=O)CN5CCCC5)cc(F)c4C[C@H]3C[C@@H]12`, with 34.5%.
The figure for `O=C(Cn1cnc2ccccc2c1=O)Nc1ccccc1` is 57.7%; for `CC(=O)N[C@H](C)C(=O)N[C@H](Cc1ccccc1)C(=O)O` it is 61.2%.
For `CCc1ccc(C2CC(C(F)(F)F)n3ncc(C(=O)NCc4ccc(OC)cc4)c3N2)cc1` (stereo not given), the parasite survival is 25.4%.
Then `O=C(O)COc1cccc2c1CC[C@](O)(COC(=O)N(c1ccccc1)c1ccccc1)C2`, with 76.3%.
On to `CCN(CC)S(=O)(=O)c1ccc(Cl)c(C(=O)Nc2sc3c(c2C#N)CCCC3)c1`, for which the parasite survival was 44%.
Then `COc1cc(Cc2cnc(N)nc2N)cc(OC)c1OC`, with 52.6%; and `CCN1CCN(Cc2nc3ccc([N+](=O)[O-])cc3c(=O)n2-c2ccccc2F)CC1`, with 59.6%.
Then `c1cnc(NCc2ccc(CNc3ncccn3)cc2)nc1`, with 71.1%; and `C=C(C)n1c(=O)n(Cc2ccccc2C)c2ccccc21`, with 44.5%; and `Nc1nc2c(ncn2COCCO)c(=O)[nH]1`, with 67.4%.
Then `O=C(Nc1ccc(N2CCN(C(=O)c3ccccc3)CC2)cc1)c1ccc2c(c1)OCO2`, with 46.9%.
Consider `COc1cc(NS(=O)(=O)c2ccc(C)cc2)c2ncccc2c1`, for which the parasite survival is 2.97% (active).
`Fc1ccc(-n2cc(Cn3c(-c4cccc(F)c4)nc4ccccc43)nn2)cc1`: the parasite survival was 50.1%.
Regarding `O=C(NC(=O)N1CCCc2ccccc21)c1cccc(Cl)c1`, the parasite survival is 28.3%.
The figure for `COc1cc2c(O)c3c(c(-c4ccc5c(c4)OCO5)c2cc1OC)C(=O)OC3` is 46.1%; for `N[C@@H]1CN(c2c(F)cc3c(=O)c(C(=O)O)cn([C@@H]4C[C@@H]4F)c3c2Cl)CC12CC2` it is 51.8%.
As for `Nc1nc2c(Cc3cccnc3)c[nH]c2c(=O)[nH]1`, the parasite survival was 72.8%.
For the compound `CCN(CC)CCCC(C)Nc1ccnc2cc(Cl)ccc12` (stereo not given), the parasite survival is 70.6%.
The figure for `COc1ccc(-n2cnc3cc(NCc4ccco4)ccc32)cc1` is 35%; for `O=C(O)c1cc(-c2ccc(Br)cc2)nc2ccc(Cl)cc12` it is 72.8%; for `COc1ccc(C2=CC(c3c(F)cccc3Cl)n3ncnc3N2)cc1` (stereo not given) it is 71.5%.
Then `COc1ccc(NC(=O)c2cc3ccccn3n2)cc1`, with 44.5%; and `O=C(NCCN1CCCCC1)c1cccc(C(F)(F)F)c1`, with 67.5%.
Take `O=[N+]([O-])c1cn(Cc2nc(O)nc(O)c2Br)cn1`: the parasite survival is 58.1%.
Turning to `O=C(Nc1ccccc1C(=O)O)c1cccc(Oc2ccccc2)c1`, the parasite survival is 39.4%.
Then `NNC(=O)c1ccncc1`, with 63.2%.
